Laboratory results published in PubChem BioAssay (Tox21).
Results filed as inconclusive are left out. Where a call stands in place of a potency, no number is given. Unmarked numbers belong to inactive results. The source made the active and inactive calls. The call rests on the fitted dose curve; in most records, active means well fitted cell-killing curve with a large enough effect in the repeat runs; inconclusive means weak or mixed curves, or effect the other way; inactive means no such curve, though single readings can be large or run the other way.

Test: qHTS assay to identify small molecule antagonists of the vitamin D receptor (VDR) signaling pathway - cell viability counter screen (AID 743225); further: nearly all actives have a fitted effect of over 50% in size
Conditions: VDR-bla HEK293T viability, CellTiter-Glo luminescence, 16 h; series mostly up to 61 µM
From the text: U.S. Tox21 Program National Center for Advancing Translational Sciences [NCATS] NIH Chemical Genomics Center [NCGC] U.S. Environmental Protection Agency [EPA] National Institutes of Environmental Health Sciences [NIEHS] National Toxicology Program [NTP] U.S. Food and Drug Administration [FDA] Tox21 Assay Overview: The vitamin D receptor (VDR), a member of nuclear hormone receptor superfamily, plays a critical role in calcium homeostasis and bone metabolism. It is also involved in cell differentiation and growth, and thrombogenicity. To identify the compounds that inhibit VDR signaling, the VDR-UAS-bla HEK 293T cell line (Invitrogen, Carlsbad, CA, USA) containing a beta-lactamase reporter gene under the control of an upstream activator sequence (UAS) was used to screen the Tox21 10K compound library. The cytotoxicity of the Tox21 compound library against the VDR-bla cell line was tested in parallel by measuring the cell viability using CellTiter-Glo assay (Promega, Madison, WI) in the same wells.
Tox21 Assay Protocol Summary: VDR-bla cells were dispensed at 2,000 cells/5 uL of assay medium per well into black wall/clear-bottom 1536-well plates using a Multidrop Combi (Thermo Fisher Scientific, Waltham, MA) dispenser. After the assay plates were incubated at a 37C and 5% CO2 for 4 h, 23 nL of compounds dissolved in DMSO, positive controls or DMSO only was transferred to the assay plate by a Pintool station (Kalypsys, San Diego, CA), followed by addition of 1 uL of 1-alpha, 25-Dihydroxy Vitamin D3 (3 nM, final concentration in the wells) using a Bioraptr Flying Reagent Dispenser (FRD) workstation (Beckman Coulter, Indianapolis, IN). The plates were incubated at 37C and 5% CO2 for 16 h, and then 1 uL of LiveBLAzerTM B/G FRET substrate was added using a Bioraptr FRD. The plates were incubated at room temperature for 2 h and fluorescence intensity was measured by an Envision plate reader (PerkinElmer, Shelton, CT). For cell viability readout that measures cytotoxicity, 3 ul/well of CellTiter-Glo reagent was added into the assay plates using a Bioraptr FRD. After 30 min incubation at room temperature, the luminescence intensity in the plates was measured using a ViewLux plate reader (PerkinElmer).

Row | SMILES | Potency | viability change, negative = cytotoxic
1 | CCN(CC)CCOCCOC(=O)C1(c2ccccc2)CCCC1 | inactive | 
2 | CC(C(=O)O)c1ccc(CC2CCCC2=O)cc1 (stereo not given) | inactive | 
3 | Cc1c(NC(C)C)c(=O)n(-c2ccccc2)n1C | inactive | 
4 | CCCCCCCCCCCCCC=O |  | 5.28% [at 6.95 µM]
5 | CC(=O)OCC(=O)[C@@]1(O)CC[C@H]2[C@@H]3CCC4=CC(=O)CC[C@]4(C)[C@H]3C(=O)C[C@@]21C | inactive | 
6 | COc1nc(N)nc2c1ncn2[C@@H]1O[C@H](CO)[C@@H](O)[C@@H]1O | inactive | 
7 | NS(=O)(=O)c1cc(C(=O)NN2C[C@H]3[C@H]4CCC(C4)[C@H]3C2)ccc1Cl | inactive | 
8 | CC(C)NC(=O)NC(C)C | inactive | 
9 | CCCCOCCOCCOCCCC | inactive | 
10 | CCn1nc(C(=O)O)c(=O)c2cc3c(cc21)OCO3 | inactive | 
11 | COc1ccc2c(c1)c(CC(=O)OCC(=O)O)c(C)n2C(=O)c1ccc(Cl)cc1 | inactive | 
12 | O=C1CCCCCCCCCCCN1 | inactive | 
13 | CC(C)CNCC(C)C | inactive | 
14 | CCCCCOC(=O)CCCCC | inactive | 
15 | O=C(CCCN1CCC(O)(c2cccc(C(F)(F)F)c2)CC1)c1ccc(F)cc1 | inactive | 
16 | CCOC(=O)CC(C)=O | inactive | 
17 | CC(=O)OCC(CCn1cnc2cnc(N)nc21)COC(C)=O | inactive | 
18 | CCC(C)S (stereo not given) |  | 1.2% [at 3.11 µM]
19 | CCOC(=O)c1c(C)n(C)c2ccc(O)cc12 | inactive | 
20 | CC1=CC(C)C(C=O)CC1 (stereo not given) | inactive | 

Row | SMILES | Potency | viability change, negative = cytotoxic
21 | C=C(C)C(=O)OCCCCCCCC(C)C | inactive | 
22 | Cc1c(O)cccc1O | inactive | 
23 | CCO/C([O-])=N/c1c[n+](N2CCOCC2)no1 | inactive | 
24 | CC(C)CCCC(C)N (stereo not given) | inactive | 
25 | Nc1nc2c(ncn2COC(CO)CO)c(=O)[nH]1 | inactive | 
26 | O=S(O)CO | inactive | 
27 | CC/C=C\CC/C=C/CO | inactive | 
28 | C=CCCCCCCCCC=O | inactive | 
29 | COC(=O)[C@@H](N)Cc1ccc(O)c(O)c1 | inactive | 
30 | c1ccc(CC2=NCCN2)cc1 | inactive | 
31 | Cc1cnc(NS(=O)(=O)c2ccc(N)cc2)nc1 | inactive | 
32 | CCOC(C)(C)C | inactive | 
33 | OC1CCCCC1c1ccccc1 (stereo not given) | inactive | 
34 | CCc1ccc(O)c(OC)c1 | inactive | 
35 | Cn1c(N)c(N=O)c(=O)n(C)c1=O | inactive | 
36 | FC1(F)C(F)(F)C(F)(F)C2(F)C(F)(F)C(F)(F)C(F)(F)C(F)(F)C2(F)C1(F)F (stereo not given) | inactive | 
37 | O=C(O)COc1nn(Cc2ccccc2)c2ccccc12 | inactive | 
38 | CCCC(=O)O[C@]1(C(=O)CO)CC[C@H]2[C@@H]3CCC4=CC(=O)CC[C@]4(C)[C@H]3[C@@H](O)C[C@@]21C | inactive | 
39 | CC(C)(C)NCCNC(C)(C)C | inactive | 
40 | C[N+](C)(C)CCCCCC[N+](C)(C)C | inactive | 
